{"source": "PubChem BioAssay (EPA / NIEHS)", "note": "Several values for one entry are separate records, joined by “and”; a condition that tells them apart may be missing. Equal entries are not always repeated. Some compounds were tested as several samples or in several runs, with calls that do not always agree. Activity calls are given as the source filed them. How the source made its calls: active means hit-call score of the fitted dose curve at least 0.9, where 1 is the maximum; inactive means score below 0.9.", "data": [{"test": "ATG_AP_1_CIS: Attagene CIS-FACTORIAL HepG2 Assay for human Activator Protein 1 (AP-1) (AID 2282931)", "conditions": "HepG2 Attagene cis-factorial AP-1 reporter mRNA; actives raise or lower the signal", "procedure": "ATG_CIS is a cell-based, multiplexed-readout assay that uses HepG2, a human liver cell line, with measurements taken at 24 hours after chemical dosing in a 24-well plate.ATG_AP_1_CIS is one of 52 assay component(s) measured or calculated from the ATG_CIS assay. It is designed to make measurements of mRNA induction, a form of inducible reporter, as detected with fluorescence intensity signals by Reverse transcription polymerase chain reaction (RT-PCR) and Capillary electrophoresis technology.Data from the assay component ATG_AP_1_CIS was analyzed into 1 assay endpoint. This assay endpoint, ATG_AP_1_CIS, was analyzed with bidirectional fitting relative to DMSO as the negative control and baseline of activity. Using a type of inducible reporter, measures of mRNA for gain or loss-of-signal activity can be used to understand the reporter gene at the transcription factor-level as they relate to the gene FOS and JUN. Furthermore, this assay endpoint can be referred to as a primary readout, because this assay has produced multiple assay endpoints where this one serves a reporter gene function. To generalize the intended target to other relatable targets, this assay endpoint is annotated to the dna binding intended target family, where the subfamily is basic leucine zipper.\nHuman liver HepG2 cells are transiently transfected with multiple reporter transcription units (MRTUs) in 6-well plates using FuGene 6 reagent (Roche; 3 ml FuGene/1 mg DNA). The MRTU constructs are regulated by a cis-regulating element (promoter). […] A major difference between the CIS and TRANS system is that in CIS activities of endogenous TFs are measured, whereas the TRANS assay evaluates changes in activities of exogenous, chimeric NR-Gal4 proteins. […] At the end of 24 hour incubation, total RNA was isolated using TriZol reagent (Invitrogen). The isolated RNA is then reverse-transcribed using oligo(dT) primer and Mo-MLV reverse transcriptase (Invitrogen) with DNAse I (Ambion) treatment for 30 min. The one-tenth of the produced cDNA was amplified by PCR using Taq DNA polymerase (Invitrogen) and two reporter sequence-specific primers. The PCR products were fluorescently labeled by primer extension with 6-arboxyfluorescein (6-FAM) 5'-labeled reporter sequence-specific primer (2 min at 95 C, 20 s at 68 C and 10 min at 72 C) and these products were digested with 5U of HpaI (New England Biolabs) for 2h at 37 C. The fragments were purified using Qiaquick PCR columns (Qiagen), analyzed on an ABI 3130xL genetic analyzer (Applied Biosystems) with peak positions identified by using a set of X-rhodamine (ROX)-labeled MapMarker1000 molecular weight standards (BioVentures). The raw capillary electrophoresis data was processed using Attagraph software (Attagene).", "values": [{"compound": "N#CC(Br)Br", "outcome": "inactive"}, {"compound": "CN(C)[C@@H]1C(=O)C(C(N)=O)=C(O)[C@@]2(O)C(=O)C3=C(O)c4c(O)cccc4[C@@](C)(O)[C@H]3C[C@@H]12", "outcome": "inactive"}, {"compound": "Clc1ccc(C(c2ccc(Cl)cc2)C(Cl)(Cl)Cl)cc1", "AC50": "51.4 µM (active)"}, {"compound": "CCN(CC)CCO", "outcome": "inactive"}, {"compound": "ClC1=C(Cl)[C@]2(Cl)[C@H]3[C@H]([C@@H]4C=C[C@H]3C4)[C@@]1(Cl)C2(Cl)Cl", "AC50": "46.9 µM (active)"}, {"compound": "CCNS(=O)(=O)C(F)(F)C(F)(F)C(F)(F)C(F)(F)C(F)(F)C(F)(F)C(F)(F)C(F)(F)F", "outcome": "inactive", "AC50": "29.9 µM (active) and 75.2 µM (active)"}, {"compound": "CCCCCCCCOC(=O)c1ccc(C(=O)OCCCCCCCC)c(C(=O)OCCCCCCCC)c1", "outcome": "inactive"}, {"compound": "CN(C)c1ccc(C(=O)c2ccc(N(C)C)cc2)cc1", "outcome": "inactive"}, {"compound": "Clc1ccccc1Cl", "outcome": "inactive"}, {"compound": "COC(=O)c1ccccc1N", "outcome": "inactive"}, {"compound": "CN(C)C(=O)Nc1ccc(Cl)cc1", "outcome": "inactive"}, {"compound": "O=[N+]([O-])C(Br)(CO)CO", "AC50": "25.2 µM (active)"}, {"compound": "COC(=O)Nc1nc2ccccc2[nH]1", "outcome": "inactive"}, {"compound": "ClCCOCCCl", "outcome": "inactive"}, {"compound": "CCC[CH2][Sn]([Cl])([CH2]CCC)[CH2]CCC", "AC50": "0.522 µM (active)"}, {"compound": "c1ccc2c(c1)oc1ccccc12", "outcome": "inactive"}, {"compound": "ClC1=C(Cl)C2(Cl)C3C(Cl)C=CC3C1(Cl)C2(Cl)Cl", "note": "(stereo not given)", "AC50": "154 µM (active)"}, {"compound": "CC(C)N(Cc1ccccc1)C(=O)C(C)(C)C", "outcome": "inactive"}, {"compound": "Cc1ccc(N)c(N)c1", "AC50": "27.5 µM (active)"}, {"compound": "CCC(C)c1ccc(O)cc1", "note": "(stereo not given)", "AC50": "69.8 µM (active)"}, {"compound": "CC(C)(OOC(C)(C)c1ccccc1)c1ccccc1", "AC50": "57.5 µM (active)"}, {"compound": "CC(C)COC(=O)c1ccccc1C(=O)OCC(C)C", "AC50": "70.3 µM (active)"}, {"compound": "c1ccc2c(c1)-c1cccc3cccc-2c13", "outcome": "inactive"}, {"compound": "CCCSC(=O)N(CCC)CCC", "outcome": "inactive"}, {"compound": "Oc1ccc2ccc3cccc4ccc1c2c34", "outcome": "inactive"}, {"compound": "[As]#[In]", "outcome": "inactive"}, {"compound": "Cc1cccc(N)c1N", "AC50": "30.5 µM (active)"}, {"compound": "CC(C)(C)OOC(C)(C)CCC(C)(C)OOC(C)(C)C", "AC50": "100 µM (active)"}, {"compound": "C[N+](C)(C)CC1CO1", "note": "(stereo not given)", "outcome": "inactive"}, {"compound": "O=C(N[C@H](c1ccccc1)[C@@H]1CN2CCC1CC2)c1c(Cl)ccc(C(F)(F)F)c1Cl", "outcome": "inactive"}, {"compound": "Cc1cc(N=Nc2ccccc2C)ccc1N", "outcome": "inactive"}, {"compound": "Cc1ccc(N)cc1", "outcome": "inactive"}, {"compound": "Clc1ccc(C(c2ccc(Cl)cc2)C(Cl)Cl)cc1", "AC50": "50.9 µM (active)"}, {"compound": "OCCCBr", "outcome": "inactive"}, {"compound": "CC(C)(C)C(O)(CCc1ccc(Cl)cc1)Cn1cncn1", "note": "(stereo not given)", "AC50": "140 µM (active)"}, {"compound": "Nc1cc(Cl)cc(C(=O)O)c1Cl", "outcome": "inactive"}, {"compound": "C[C@]12C=CC3=C4CCC(=O)C=C4CC[C@H]3[C@@H]1CC[C@@H]2O", "outcome": "inactive"}, {"compound": "CCCCOC(=O)c1ccccc1C(=O)OCc1ccccc1", "outcome": "inactive"}, {"compound": "Brc1ccc(Oc2ccccc2)cc1", "outcome": "inactive"}]}]}
